Values joined by “and” are separate entries in the source; they are usually repeats but may differ in a detail not shown here. Equal values may be shown once. Records with an inconclusive call do not appear. Some structures have more than one record in an assay (separate samples or runs), and their calls can disagree. Active and inactive are the calls of the source. The calls were made as follows, unless noted: active = hit-call score of the fitted dose curve at least 0.9, where 1 is the maximum; inactive = score below 0.9.
How the values were obtained:
[1] = ACEA_ER_80hr: ACEA Biosciences xCELLigence Real-Time Cell Analysis on Estrogen Receptor Agonism for Proliferation (AID 2282667; active = hit-call score of the fitted dose curve at least 0.9, where 1 is the maximum); conditions: T47D proliferation, impedance (xCELLigence), 80 h
How it was run: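 T-47D cells monitored by electrical impedance (xCELLigence) with compound present throughout; 80 h timepoint, positive-direction fitting versus DMSO. Eight-point 1:4 dilutions from 100 uM final, duplicate plates.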

[2] = APR_HepG2_CellCycleArrest_24hr: Apredica 24-hour HepG2 Assay for Cell Cycle Arrest (AID 2282905); conditions: imaging, actives raise or lower the signal;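 also: cell cycle arrest scored as ratio of 2N to 4N nuclear DNA content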
How it was run: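 Readout: Hoechst 33342 nuclear DNA content by high-content fluorescent imaging, six images/well, 20x. Human HepG2 liver cells, 24 hr compound exposure, 0.39–200 uM, final DMSO 0.5% v/v. Gain or loss fitted relative to DMSO baseline.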

[3] = APR_HepG2_NuclearSize_24hr: Apredica 24-hour HepG2 Assay for Nuclear Size (AID 2282907); conditions: high-content imaging, actives raise or lower the signal
How it was run: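 Read-out: nuclear diameter from Hoechst 33342 (2 ug/mL) imaging of fixed HepG2 cells, 20x, six fields/well. Compounds ran at 0.39–200 uM for 24 hr, 0.5% DMSO final. Gain or loss was fitted bidirectionally relative to the DMSO baseline.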

[4] = APR_HepG2_CellLoss_24hr: Apredica 24-hour HepG2 Assay for Cell Loss (AID 2282908); conditions: high-content imaging;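 as to AC50: fit in both directions so a hit may be cell loss or gain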
How it was run: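 Read-out: Hoechst 33342-stained nuclei counted by automated fluorescence imaging after formaldehyde fixation and Triton permeabilization. Ten concentrations, 0.39 to 200 uM, duplicate wells, 0.5% DMSO final. Gain or loss of signal fitted relative to DMSO baseline.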

[5] = APR_HepG2_MicrotubuleCSK_24hr: Apredica 24-hour HepG2 Assay for Microtubule CSK Stabilty (AID 2282909); conditions: HepG2 microtubule cytoskeleton imaging, actives raise or lower the signal
How it was run: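 Read-out: alpha-tubulin immunofluorescence intensity by automated high-content imaging of fixed HepG2 cells after 24 h compound treatment. Ten concentrations, 0.39 to 200 uM, in duplicate; DMSO 0.5% v/v. Taxol positive control; DMSO-normalized bidirectional curve fitting.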

[6] = APR_HepG2_MitoticArrest_24hr: Apredica 24-hour HepG2 Assay for Mitotic Arrest (AID 2282910); conditions: high-content imaging, actives raise or lower the signal
How it was run: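 Treatment lasted 24 hr in the human HepG2 line at 0.39–200 uM, solvent held at 0.5% DMSO. Fixed cells were stained with Hoechst 33342 and anti-phospho-histone H3, imaged at 20x, and analysed by gain- or loss-of-signal fitting against DMSO.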

[7] = APR_HepG2_MitoMembPot_24hr: Apredica 24-hour HepG2 Assay for Mitochondrial Membrane Potential (AID 2282911); conditions: imaging, actives raise or lower the signal
How it was run: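 HepG2 cells exposed 24 h to 0.39–200 uM compounds in duplicate, 0.5% v/v DMSO final. MitoTracker Red CMXRos 250 nM loaded 30 min before formaldehyde fixation; high-content imaging at 20x, bidirectional fit versus DMSO.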

[8] = APR_HepG2_MitoMass_24hr: Apredica 24-hour HepG2 Assay for Mitochondrial Mass (AID 2282912); conditions: high-content imaging, actives raise or lower the signal
How it was run: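 HepG2, 24 hr dosing, 10 concentrations 0.39–200 uM in duplicate, DMSO 0.5% final. MitoTracker Red CMXRos 250 nM, 30 min pre-fix; 3.7% formaldehyde fix. Imaging-based fluorescence intensity; gain/loss fit vs DMSO baseline.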

[9] = APR_HepG2_p53Act_24hr: Apredica 24-hour HepG2 Assay for p53 Activation (AID 2282913); conditions: high-content imaging, actives raise or lower the signal;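 also: p53 protein immunofluorescence averaged per cell in HepG2 with Hoechst nuclei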
How it was run: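 HepG2 cells exposed 24 h to compounds at 0.39–200 uM in duplicate, 0.5% v/v DMSO final; fixed, permeabilized, stained with anti-p53 antibody and Hoechst 33342; fluorescence imaging; bidirectional curve fit versus DMSO.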

[10] = APR_HepG2_CellCycleArrest_72hr: Apredica 72-hour HepG2 Assay for Cell Cycle Arrest (AID 2282914); conditions: high-content imaging, actives raise or lower the signal
How it was run: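 HepG2 cells exposed 72 h in duplicate to 0.39–200 uM compound, 0.5% DMSO final. Formaldehyde-fixed, Hoechst 33342-stained nuclei imaged at 20x, six fields per well; DNA content per valid cell quantified by cell-cycle image analysis, bidirectional fit versus DMSO.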

[11] = APR_HepG2_CellLoss_72hr: Apredica 72-hour HepG2 Assay for Cell Loss (AID 2282915); conditions: high-content imaging
How it was run: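 HepG2 cells were exposed for 72 hr to compounds at 0.39–200 uM (ten concentrations, duplicate) in 0.5% v/v final DMSO. Nuclei were stained with Hoechst 33342 after 3.7% formaldehyde fixation, imaged at 20x, and counted; fits bidirectional versus DMSO.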

[12] = APR_HepG2_P-H2AX_72hr: Apredica 72-hour HepG2 Assay for H2AX Phosphorylation (AID 2282916); conditions: imaging, actives raise or lower the signal;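 also: phospho-histone H2A.x immunostain intensity per cell marking DNA damage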
How it was run: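 Readout: phospho-H2A.x immunofluorescence (FITC secondary) plus Hoechst nuclear stain, high-content imaging at 20x, six fields/well. HepG2, 72 hr compound exposure, 0.39–200 uM, final DMSO 0.5% v/v. Gain or loss fitted relative to DMSO baseline.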

[13] = APR_HepG2_MitoMembPot_72hr: Apredica 72-hour HepG2 Assay for Mitochondrial Membrane Potential (AID 2282917); conditions: imaging, actives raise or lower the signal
How it was run: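 HepG2 cells exposed 72 h to compounds at 0.39–200 uM (0.5% v/v DMSO, duplicates); MitoTracker Red CMXRos 250 nM loaded 30 min before 3.7% formaldehyde fixation, imaged by HCS fluorescence. Bidirectional fit versus DMSO.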

[14] = APR_HepG2_MitoticArrest_72hr: Apredica 72-hour HepG2 Assay for Mitotic Arrest (AID 2282918); conditions: high-content imaging, actives raise or lower the signal
How it was run: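 HepG2 cells treated 72 h at 0.39–200 uM, 0.5% DMSO final; formaldehyde-fixed, stained with Hoechst 33342 and phospho-histone H3 antibody, imaged by high-content fluorescence; bidirectional fit versus DMSO.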

[15] = APR_HepG2_MicrotubuleCSK_72hr: Apredica 72-hour HepG2 Assay for Microtubule CSK Stabilty (AID 2282919); conditions: HepG2 microtubule cytoskeleton, high-content imaging, actives raise or lower the signal
How it was run: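 Ten-point dosing (0.39–200 uM, 0.5% DMSO) of HepG2 for 72 hr, with taxol as the cytoskeletal positive control. The cells were formaldehyde-fixed and then stained with alpha-tubulin/Cy5 and Hoechst. Imaging at 20x used a −2 um Z offset for tubulin.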

[16] = APR_HepG2_P-H2AX_24hr: Apredica 24-hour HepG2 Assay for H2AX Phosphorylation (AID 2282920); conditions: high-content imaging, actives raise or lower the signal
How it was run: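 HepG2 cells dosed 24 h at 0.39–200 uM (10 points, duplicate, 0.5% DMSO final). Formaldehyde-fixed and permeabilized, then immunostained for phospho-H2A.x with Hoechst. Fluorescence quantified by high-content imaging, fitted bidirectionally versus DMSO.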

[17] = APR_HepG2_StressKinase_72hr: Apredica 72-hour HepG2 Assay for Stress Kinase (AID 2282921); conditions: HepG2 stress kinase (phospho-c-Jun) imaging, actives raise or lower the signal
How it was run: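 Phospho-c-Jun immunofluorescence measured by high-content imaging at 20x, six fields per well; bidirectional curve fitting against DMSO as baseline. Dosing: 0.39–200 uM, 72 h, 0.5% DMSO final.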

[18] = APR_HepG2_StressKinase_24hr: Apredica 24-hour HepG2 Assay for Stress Kinase (AID 2282922); conditions: HepG2 stress kinase (phospho-c-Jun) imaging, actives raise or lower the signal
How it was run: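 After 24 hr compound treatment (up to 200 uM, final DMSO 0.5% v/v), HepG2 cells are fixed and multiplex-labeled; phospho-c-Jun intensity is captured by high-content fluorescence imaging and analyzed relative to DMSO.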

[19] = APR_HepG2_p53Act_72hr: Apredica 72-hour HepG2 Assay for p53 Activation (AID 2282923); conditions: high-content imaging, actives raise or lower the signal;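 also: average cellular p53 protein immunofluorescence intensity in HepG2 cells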
How it was run: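 Readout: p53 immunofluorescence quantified by automated high-content imaging at 20x, six fields per well, nuclei located via Hoechst. Dosing ran 72 hr over ten concentrations from 0.39 to 200 uM; bidirectional curve fitting against DMSO baseline.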

[20] = APR_HepG2_MitoMass_72hr: Apredica 72-hour HepG2 Assay for Mitochondrial Mass (AID 2282924); conditions: high-content imaging, actives raise or lower the signal;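 also: MitoTracker Red CMXRos stain intensity per cell imaged as mitochondrial mass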
How it was run: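 Steps: treat HepG2 72 hr (0.39–200 uM, duplicate wells); load MitoTracker Red CMXRos, 250 nM, 30 min; fix with 3.7% formaldehyde, permeabilise with 0.5% Triton X-100; capture images, nuclei via Hoechst 33342; fit bidirectionally against DMSO.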

## Oc1cccc(O)c1
[1]
  outcome: inactive
[2]
  outcome: inactive
[3]
  outcome: inactive
[4]
  outcome: inactive
[5]
  outcome: inactive
[6]
  outcome: inactive
[7]
  outcome: inactive
[8]
  outcome: inactive
[9]
  outcome: inactive
[10]
  outcome: inactive
[11]
  outcome: inactive
[12]
  outcome: inactive
[13]
  outcome: inactive
[14]
  outcome: inactive
[15]
  outcome: inactive
[16]
  outcome: inactive
[17]
  outcome: inactive
[18]
  outcome: inactive
[19]
  outcome: inactive
[20]
  outcome: inactive

## FC(F)(I)C(F)(F)C(F)(F)C(F)(F)C(F)(F)C(F)(F)I
[1]
  AC50: 6.86 nM (active) and 252 nM (active)

## Cc1oc(-c2ccccc2)nc1CCOc1ccc(C[C@H](Nc2ccccc2C(=O)c2ccccc2)C(=O)O)cc1
[1]
  outcome: inactive
[2]
  outcome: inactive
[3]
  outcome: inactive
[4]
  AC50: 84.9 µM (active)
[5]
  outcome: inactive
[6]
  AC50: 84.9 µM (active)
[7]
  AC50: 109 µM (active)
[8]
  outcome: inactive
[9]
  AC50: 107 µM (active)
[10]
  AC50: 82.7 µM (active)
[11]
  AC50: 53.3 µM (active)
[12]
  AC50: 59 µM (active)
[13]
  AC50: 120 µM (active)
[14]
  AC50: 67.8 µM (active)
[15]
  outcome: inactive
[16]
  AC50: 81.7 µM (active)
[17]
  outcome: inactive
[18]
  outcome: inactive
[19]
  AC50: 95.7 µM (active)
[20]
  outcome: inactive

## C[C@@H]1C[C@H]2[C@@H]3CCC4=CC(=O)C=C[C@]4(C)[C@@]3(F)[C@@H](O)C[C@]2(C)[C@@]1(O)C(=O)COP(=O)(O)O
[1]
  AC50: 685 nM (active)
  outcome: inactive
[2]
  outcome: inactive
[3]
  AC50: 9.81 µM (active)
[4]
  AC50: 15.4 µM (active)
[5]
  AC50: 94 µM (active)
[6]
  AC50: 1.76 µM (active)
[7]
  AC50: 37.7 µM (active)
[8]
  AC50: 2.64 µM (active)
[9]
  AC50: 27.5 µM (active)
[10]
  AC50: 94 µM (active)
[11]
  AC50: 6.32 µM (active)
[12]
  AC50: 1.09 µM (active)
[13]
  AC50: 45.1 µM (active)
[14]
  AC50: 1.12 µM (active)
[15]
  outcome: inactive
[16]
  AC50: 16 µM (active)
[17]
  outcome: inactive
[18]
  outcome: inactive
[19]
  AC50: 1.45 µM (active)
[20]
  AC50: 5.23 µM (active)

## CCCCC[C@H](O)CC(=O)CCc1ccc(O)c(OC)c1
[1]
  outcome: inactive
[2]
  outcome: inactive
[3]
  outcome: inactive
[4]
  outcome: inactive
[5]
  outcome: inactive
[6]
  outcome: inactive
[7]
  outcome: inactive
[8]
  outcome: inactive
[9]
  outcome: inactive
[10]
  outcome: inactive
[11]
  outcome: inactive
[12]
  outcome: inactive
[13]
  outcome: inactive
[14]
  outcome: inactive
[15]
  outcome: inactive
[16]
  outcome: inactive
[17]
  outcome: inactive
[18]
  outcome: inactive
[19]
  outcome: inactive
[20]
  outcome: inactive

## CCC(C)(C)C1CCC(O)CC1 (centres undefined)
[1]
  AC50: 2.38 µM (active) and 336 nM (active)
  outcome: inactive
[2]
  outcome: inactive
[3]
  outcome: inactive
[4]
  AC50: 99.8 µM (active)
[5]
  outcome: inactive
[6]
  outcome: inactive
[7]
  outcome: inactive
[8]
  outcome: inactive
[9]
  AC50: 122 µM (active)
[10]
  outcome: inactive
[11]
  AC50: 122 µM (active)
[12]
  AC50: 112 µM (active)
[13]
  outcome: inactive
[14]
  AC50: 102 µM (active)
[15]
  outcome: inactive
[16]
  AC50: 114 µM (active)
[17]
  outcome: inactive
[18]
  outcome: inactive
[19]
  AC50: 105 µM (active)
[20]
  outcome: inactive

## Cc1ccc(S(=O)(=O)O)c(C)c1
[1]
  outcome: inactive

## OCCC(F)(F)C(F)(F)C(F)(F)C(F)(F)C(F)(F)C(F)(F)F
[1]
  outcome: inactive
[2]
  outcome: inactive
[3]
  outcome: inactive
[4]
  outcome: inactive
[5]
  outcome: inactive
[6]
  outcome: inactive
[7]
  outcome: inactive
[8]
  outcome: inactive
[9]
  outcome: inactive
[10]
  outcome: inactive
[11]
  outcome: inactive
[12]
  outcome: inactive
[13]
  outcome: inactive
[14]
  outcome: inactive
[15]
  outcome: inactive
[16]
  outcome: inactive
[17]
  outcome: inactive
[18]
  outcome: inactive
[19]
  outcome: inactive
[20]
  outcome: inactive

Source: PubChem BioAssay (EPA / NIEHS)
